Sampled rows, rich in hits. Any-hit rate of the full collection: about 6.5%.
FMDV antiviral = blocks foot and mouth disease virus. Potency, µM (titrated, usually from 57.9 µM), actives largely listed as inhibitors. 410,000 tested, 1.2% active. AID 1159524. FMDV antiviral cell-based qHTS; calls by dose curve; tested in HEK293T cells; further: read-out not given here; nearly all actives have a fitted effect of over 45% in size
MARV entry inh = inhibitors of Marburg virus binding or cell entry | Marburg virus pseudotyped entry inhibition, cell reporter | Potency, µM (series often up to 37.8 µM), actives largely listed as inhibitors | 300,000 tested, 1.8% active | AID 540276; calls by dose curve; tested in HEK293 cells
Vaccinia mCherry = inhibitors of vaccinia virus infection (mCherry reporter signal). Potency, µM (top dose mostly 36.5 µM), actives largely listed as inhibitors. 310,000 tested, 0.63% active. Vaccinia virus mCherry reporter infection, fluorescence. AID 720579; calls by dose curve; tested in A549 cells; further: nearly all actives have a fitted effect of over 35% in size
HCMV antiviral = inhibitors of human cytomegalovirus; AID 1259415; activity change, negative = inhibition, % at 57.5 µM; 410,000 tested, 4.5% active; HFF cells, HCMV-luciferase reporter, 72 h; stronger effect = lower value; in the data active means activity change below about -60%; inconclusive means no clear call, values can overlap the other calls; inactive means above about -39%
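HFF cells seeded 16 h at 37C, treated with compounds, infected with luciferase-reporter HCMV at MOI 1 PFU/cell; luciferase read at 72 h post infection, normalized to buffer-only and Salinomycin controls.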
Lassa entry inh = blocks Lassa virus binding to or entry into cells; Lassa virus pseudotype entry inhibition, cell reporter; Potency, µM (doses to about 37.9 µM), most hits filed as inhibitors; 300,000 tested, 1.2% active; AID 540256; calls by dose curve; tested in HEK293 cells; further: nearly all actives have a fitted effect of over 50% in size
Vaccinia Venus = inhibitors of vaccinia virus (Venus reporter); Vaccinia virus Venus reporter expression, fluorescence; Potency, µM (series often up to 36.5 µM), actives largely listed as inhibitors; 330,000 tested, 0.46% active; AID 720580; calls by dose curve; tested in A549 cells; further: nearly all actives have a fitted effect of over 30% in size
Each line names hits and unclear results; the compound was inactive in the other large screens.

CCOC(=O)C1=C(CCl)NC(=O)N(C(C)=O)C1c1ccccc1 (stereo not given)	Lassa entry inh inconclusive (no result: FMDV antiviral, Vaccinia mCherry, HCMV antiviral, Vaccinia Venus)
Cc1c(C(=O)Nc2ccc3c(c2)OCCO3)sc2nc(-c3ccccc3)cn12	FMDV antiviral 16µM, MARV entry inh inconclusive, Vaccinia mCherry inconclusive, HCMV antiviral -84, Lassa entry inh inconclusive
CC(NC(=O)C1CC1)c1nnc2n1CCN(Cc1cccc(F)c1F)CC2 (stereo not given)	none (no result: MARV entry inh, HCMV antiviral, Lassa entry inh)
COCc1nnc(NC(=O)c2ccc(S(=O)(=O)N3CCCC3)cc2)o1	HCMV antiviral -60.8
CC(C)(C)OC(=O)NCc1ccc(CNC(=O)c2nc[nH]c2C(=O)N2CCN(C(=O)OC(C)(C)C)CC2)cc1	FMDV antiviral 20µM (no result: MARV entry inh, Lassa entry inh)
CCOC(=O)N1CCN(C(=O)C2CCCN(S(=O)(=O)c3ccc(C)cc3)C2)CC1 (stereo not given)	HCMV antiviral -60.7 (no result: Vaccinia mCherry, Vaccinia Venus)
NC(Cc1cnc[nH]1)C(=O)Nc1ccc2ccccc2c1 (stereo not given)	none (no result: MARV entry inh, HCMV antiviral, Lassa entry inh)
Cc1ccc(/C=N/NC(=O)c2c(-c3ccccc3)noc2C)o1	HCMV antiviral inconclusive
CCc1ccc2[nH]c(=O)c(CN(Cc3ccc4c(c3)OCO4)Cc3nnnn3C3CCCC3)cc2c1	FMDV antiviral inconclusive, MARV entry inh inconclusive, Vaccinia mCherry inconclusive, Lassa entry inh 8.2µM, Vaccinia Venus inconclusive
C/C(=N\NC(=O)Cc1ccc(Cl)cc1)c1ccccc1O	MARV entry inh inconclusive, Vaccinia mCherry inconclusive, HCMV antiviral -67.2
O=C(Nc1ccccc1)c1ccc(S(=O)(=O)N2CCCCC2)cc1	HCMV antiviral inconclusive (no result: MARV entry inh, Lassa entry inh)
Cc1ccc(NC(=O)c2oc3c(c2C)-c2[nH]ncc2CC3)c(Cl)c1	none
Cc1ccc(C)c(NC(=O)CCc2ccc(C)o2)c1	none (no result: MARV entry inh, Vaccinia mCherry, Lassa entry inh, Vaccinia Venus)
O=C(Cc1ccc(OCCC2CCCCC2)cc1)NO	Vaccinia mCherry inconclusive (no result: FMDV antiviral, MARV entry inh, HCMV antiviral, Lassa entry inh)
CCS(=O)(=O)N1CCc2cc(C(=O)N3CCN(c4cccc(C(F)(F)F)c4)CC3)ccc21	MARV entry inh inconclusive
C[C@@H]1CN([C@@H](C)CO)C(=O)CCCn2cc(nn2)CO[C@H]1CN(C)C(=O)Nc1ccc2c(c1)OCCO2	none (no result: FMDV antiviral, MARV entry inh, Vaccinia mCherry, Lassa entry inh, Vaccinia Venus)
CCOCOCc1cc(OC(C)C)ccc1N1C(=O)C[C@@H](C(=O)OC)[C@H]1c1ccc(OC(C)C)c(OC)c1	none (no result: FMDV antiviral, MARV entry inh, Vaccinia mCherry, Lassa entry inh, Vaccinia Venus)
Cn1c(Oc2ccc(F)cc2)c(C=O)c2ccccc21	FMDV antiviral inconclusive, MARV entry inh inconclusive
CCCc1c(NC(=O)Nc2ccc(Cl)cc2Cl)cnn1-c1ccccc1	MARV entry inh 0.89µM, Vaccinia mCherry inconclusive, HCMV antiviral inconclusive, Lassa entry inh inconclusive
COc1ccccc1C(CNC(=O)c1cccc(S(=O)(=O)Nc2ccc(C)cc2)c1)N(C)C (stereo not given)	MARV entry inh inconclusive, HCMV antiviral -76
Cc1cc(Cl)ccc1NC(=O)c1cc(S(=O)(=O)N2CCOCC2)cn1C	HCMV antiviral inconclusive (no result: MARV entry inh)
CC(Oc1ccccc1F)C(=O)Nc1ccc2ccccc2c1 (stereo not given)	MARV entry inh inconclusive, Vaccinia mCherry inconclusive, HCMV antiviral -77, Lassa entry inh inconclusive
Cc1cc(C)nc(S[C@@H]2C[C@@H](C(=O)N3CCCN(C)CC3)N(Cc3cc(F)ccc3F)C2)n1	none (no result: MARV entry inh, HCMV antiviral, Lassa entry inh)
CCc1nc(N)nc(N)c1-c1ccc(Cl)c(N=[N+]=[N-])c1	FMDV antiviral inconclusive, MARV entry inh inconclusive, Vaccinia mCherry inconclusive, HCMV antiviral -79, Lassa entry inh inconclusive, Vaccinia Venus 5.6µM
Cc1[nH]c2ccc3ccccc3c2c(=O)c1C/C=C/Cl	Vaccinia mCherry inconclusive, HCMV antiviral -89.1
O=S(=O)(c1ccc(Br)cc1)N1CCN(c2nc(-c3ccccc3)nc3ccccc23)CC1	none (no result: FMDV antiviral, MARV entry inh, HCMV antiviral, Lassa entry inh)
Cc1ccccc1NC(=O)/C=C/c1cccs1	MARV entry inh inconclusive
C=CCn1cc(C(=O)NCc2cccnc2)c(=O)c2cc(S(=O)(=O)N(CC)CC)ccc21	HCMV antiviral -60.9 (no result: MARV entry inh, Lassa entry inh)
CCCCCCNC(=O)O[C@H]1Cn2c(=O)ccc(=O)n2[C@@H]2CN(S(=O)(=O)c3ccc(C)cc3)C[C@]12O	FMDV antiviral 18µM, Vaccinia mCherry inconclusive, HCMV antiviral -89, Vaccinia Venus 10µM (no result: MARV entry inh, Lassa entry inh)
CC1CCN(S(=O)(=O)c2cn(CC(=O)Nc3ccc(F)cc3)c(=O)c3ccccc23)CC1	MARV entry inh 5.62µM, Lassa entry inh inconclusive
Cc1cccc(-c2nc(CN3CCCC(C(=O)NC4CCC(C)CC4)C3)c(C)o2)c1 (stereo not given)	MARV entry inh inconclusive (no result: Vaccinia mCherry, Vaccinia Venus)
CCCCCCN1C[C@H](O)[C@@H](n2cc(-c3ccc(F)cc3)nn2)C[C@@H]1c1ccc(Cl)cc1	FMDV antiviral inconclusive, Vaccinia mCherry inconclusive, Vaccinia Venus inconclusive (no result: MARV entry inh, Lassa entry inh)
CC1(C)CC(=O)C2=C(C1)O[C@@]1(CCCCN3C(=O)c4ccccc4C3=O)Cc3c(ccc4ccccc34)[C@H]2O1	none (no result: FMDV antiviral, Vaccinia mCherry, HCMV antiviral, Lassa entry inh, Vaccinia Venus)

High-throughput results (PubChem)
